From PubChem BioAssay (EPA / NIEHS)
The source made the active and inactive calls. The calls were made as follows: active = hit-call score of the fitted dose curve at least 0.9, where 1 is the maximum; inactive = score below 0.9.

These molecules were tested on Monocyte Chemoattractant Protein-1 (MCP1), CCL2 (gene 6347) (assay: BSK_LPS_MCP1: BioMAP Diversity Plus: LPS Assay for Monocyte Chemoattractant Protein-1 (MCP1) Biomarker Activity (AID 2283081;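 as to AC50: co-culture stimulated with LPS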)). Details: primary human HUVEC with PBMC; actives raise or lower the signal.
Experimental: BSK_LPS is a cell-based, multiplexed-readout assay that uses umbilical vein endothelium and peripheral blood mononuclear cells, a human vascular primary cell co-culture, with measurements taken at 24 hours after chemical dosing in a 96-well plate.BSK_LPS_MCP1 is an assay component measured in the BSK_LPS assay. It measures MCP-1 antibody related to regulation of gene expression using ELISA technology.Data from the assay component BSK_LPS_MCP1 was analyzed into 1 assay endpoint. This assay endpoint, BSK_LPS_MCP1, was analyzed with bidirectional fitting relative to DMSO as the negative control and baseline of activity. Using a type of binding reporter, gain or loss-of-signal activity can be used to understand changes in the signaling as they relate to the gene CCL2. Furthermore, this assay endpoint can be referred to as a primary readout, because this assay has produced multiple assay endpoints where this one serves a signaling function. To generalize the intended target to other relatable targets, this assay endpoint is annotated to the cytokine intended target family, where the subfamily is chemotactic factor.
The levels of cell surface (or secreted, indicated by the prefix "s") biomarker endpoints were measured by ELISA. Overt cytotoxicity to cells in confluent adherent cultures (all systems other than the BT system) was assessed by measuring total protein levels using sulforhodamine B (SRB) staining in parallel cultures at the time of biomarker measurements, indicated as SRB endpoints. For proliferation assays for adherent cell types, individual cell types are cultured at sub-confluence and relative cell numbers quantified by SRB staining at time points optimized for each system (48 h: 3C and CASM3C systems; 72 h: BT and HDF3CGF systems; 96 h: SAg system). SRB was performed by staining cells with 0.1% SRB after fixation with 10% TCA and reading wells at 560 nm.Viability and proliferation of PBMC (T cells) was quantified by Alamar Blue reduction for the SAg and BT systems. For PBMC viability (referred to as PBMC Cytotoxicity within the assay endpoint names), cells were plated (75,000/well in a 96-well plate) and then chemical samples added for 1 h before addition of activators, SEB and TSST-1 (20 ng/mL final concentration each). Cells were incubated for 90 h. Then, Alamar Blue (20 uL/well) (Invitrogen, Cat DAL1100) was added for 6 h, and the plates were read with a fluorescence microplate reader at 546/580 nm (excitation/emission). For PBMC proliferation, cells were plated and activated as above but incubated for only 16 h prior to addition of Alamar Blue. Plates were read after 6 h.

Compound | outcome | AC50
CCCCN1C(=O)[C@@H]([C@H](O)C2CCCCC2)NC(=O)C12CCN(Cc1ccc(Oc3ccc(C(=O)O)cc3)cc1)CC2 | inactive | 
NC(=O)N(O)[C@@H]1COc2cc(OCc3ccccc3)ccc21 | inactive | 
NC(=O)NN=Cc1ccc([N+](=O)[O-])o1 | inactive | 
O=C(O)c1cccc(C[C@@H]2COc3ccc(OCc4nc5cc(F)ccc5s4)cc3[C@@H]2O)c1 | inactive | 
CCCOc1ccc(S(=O)(=O)N2CCN(CC)CC2)cc1-c1nc2c(CC)n(Cc3ccccn3)nc2c(=O)[nH]1 | inactive | 
OC(O)(C(F)C(O)(O)C(F)(F)F)C(F)(F)F | inactive | 
OCc1c[nH]c2ccccc12 | inactive | 
CCCCCCCC1CCC(=O)O1 (stereo not given) | inactive | 
CCc1ccc(O)c(C(C)(C)C)c1 | inactive | 
C[C@@H](Oc1ccc(CNC(=O)c2cccnc2Oc2ccc3c(c2)OCO3)c(F)c1)C(=O)O | inactive | 
O=C1CN(N=Cc2ccc([N+](=O)[O-])o2)C(=O)N1 | inactive | 
CCCCCOC(C)=O | inactive | 
CNC(C)=O | inactive | 
CC(=O)c1ccccc1 | inactive | 
FC(F)(F)C(F)(F)C(F)(F)C(F)(F)C(F)(F)C(F)(F)I | inactive | 
O=C(O)c1cccc(C(=O)O)c1 | inactive | 
OC(CCl)CCl | inactive | 
CC[C@H](C)C(=O)O[C@H]1C[C@H](O)C=C2C=C[C@H](C)[C@H](CC[C@@H](O)C[C@@H](O)CC(=O)O)[C@H]21 | inactive | 
CCc1cccc(CC)c1N | inactive | 
OCCNCCO | inactive | 

Compound | outcome | AC50
CCCCCCCCCC | inactive | 
FC(F)(F)COC(OCC(F)(F)F)OCC(F)(F)F | inactive | 
c1ccc2cc3ccccc3cc2c1 | inactive | 
c1ccc2ncccc2c1 | inactive | 
Cc1ccc(S(=O)(=O)NC(=O)NN2CCCCCC2)cc1 | inactive | 
CCCCOC(=O)c1ccccc1 | inactive | 
COc1cc2c(c(OC)c1OC)-c1ccc(OC)c(=O)cc1[C@@H](NC(C)=O)CC2 | inactive | 
OC[C@H]1O[C@@](CO)(O[C@H]2O[C@H](CO)[C@@H](O)[C@H](O)[C@H]2O)[C@@H](O)[C@@H]1O | inactive | 
OCCOCCOCCO | inactive | 
O=C(O)c1ccc2c(c1)nc(C(=O)NC1CCN(C3CC3)CC1)n2Cc1cc(-c2ccc(Cl)s2)on1 | inactive | 
COc1cc(C(C)C)c2c(c1)S(=O)(=O)N(COc1cc(=O)n3cccc(OCCN4CCCCC4)c3n1)C2=O | inactive | 
Cc1nccn1-c1ccc(Sc2cccc(C3(C(N)=O)CCOCC3)c2)cc1 | inactive | 
CCCC(CCC)C(=O)O | inactive | 
Cc1cccc(O)c1C | inactive | 
S=P(N1CC1)(N1CC1)N1CC1 | inactive | 
CCn1nc(C)c2c1C(=O)NCC(c1ccc(O)cc1)=N2 | inactive | 
CCCCCCCCN(C)C | inactive | 
O=C(Cl)C(F)(F)C(F)(F)C(F)(F)C(=O)Cl | inactive | 
CCCCCCCCCCCCCCCCOS(=O)(=O)O | inactive | 
C=CCc1cc(S(=O)(=O)c2ccc(O)c(CC=C)c2)ccc1O |  | 15.8 µM (active)
